Results reported in PubChem BioAssay (NCATS).
Records with an inconclusive call do not appear. Active and inactive are the calls of the source. Calls follow the shape of the dose curve; as a rule, active = well fitted inhibition curve with a large enough effect; inconclusive = small, poorly fitted or top-dose-only effect; inactive = flat fitted curve, though single readings scatter.

molecular target: Calcium and integrin-binding protein 1 (Homo sapiens) (UniProt Q99828); assay: Primary qHTS for Identification of Calcium Integrin Binding Protein 1 (CIB1) Competitor (AID 1508620); conditions: CIB1-GST / FITC-alphaIIb peptide fluorescence polarization; series mostly up to 57.7 µM; activity change, negative = inhibition: at the top concentration;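 also: GST tagged CIB1 binding a fluorescein labelled alphaIIb integrin peptide tracer; top concentration of the series differs between compounds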
Procedure, shortened: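 CIB1-GST (1 uM final) and compound incubated 15 min at room temperature before adding FITC-alphaIIb peptide tracer (100 nM final). Competition for binding read by fluorescence polarization (ex 480, em 540) after another 15 min at room temperature.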
% is scaled to controls: 0 for no effect and ±100 for the full control effect.

Chain of Calcium and integrin-binding protein 1 (Homo sapiens) (Q99828 whole entry, looked up): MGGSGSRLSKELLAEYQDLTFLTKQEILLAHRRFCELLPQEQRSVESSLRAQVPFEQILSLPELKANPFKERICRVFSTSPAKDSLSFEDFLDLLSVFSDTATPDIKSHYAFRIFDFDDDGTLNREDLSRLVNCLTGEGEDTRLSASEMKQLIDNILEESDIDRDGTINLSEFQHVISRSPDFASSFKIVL

SMILES	activity change, negative = inhibition	outcome
C[C@@H]1O[C@@H](O[C@@H]2C=C3CC[C@@H]4[C@@H](CC[C@]5(C)[C@H](c6ccc(=O)oc6)CC[C@@]45O)[C@@]3(C)CC2)[C@H](O)[C@H](O)[C@H]1O	0.817% (inactive)	
CC=C(C)C(=O)N[C@@H](c1ccccc1)[C@@H](O)C(=O)O[C@H]1C[C@@]2(O)[C@@H](OC(=O)c3ccccc3)[C@@H]3[C@]4(OC(C)=O)CO[C@@H]4C[C@H](O)[C@@]3(C)C(=O)[C@H](OC(C)=O)C(=C1C)C2(C)C	-1.08% (inactive)	
CC(=O)N(C)c1cccc(-c2ccnc3c(C(=O)c4cccs4)cnn23)c1		inactive
COc1ccc(CC2NCCc3cc(OC)c(OC)cc32)cc1OC (centres undefined)	1.87% (inactive)	
CCC(=O)OC1CCC2C3CCC4=CC(=O)CC[C@@]4(C)C3CC[C@]12C (some centres undefined)	-1.42% (inactive)	
CCOC(=O)c1cncn1[C@H](C)c1ccccc1	-0.103% (inactive)	
Cc1c(C(=O)Nc2cccc(C(F)(F)F)c2)cc(-c2ccccc2)n1CCCN1CCOCC1		inactive
CC(=Cc1csc(C)n1)[C@@H]1C[C@H]2O[C@@H]2CCC[C@H](C)[C@@H](O)[C@@H](C)C(=O)C(C)(C)[C@@H](O)CC(=O)O1	-0.705% (inactive)	
C[C@@]12OC(=O)[C@]1([C@@H](O)[C@@H]1C=CCCC1)NC(=O)[C@H]2CCCl	-0.319% (inactive)	
C1=C2CCCN[C@H]2[C@@H]2C[C@H]1[C@@H]1CCCCN1C2	-2.32% (inactive)	
O=[N+]([O-])c1ncc[nH]1	0.354% (inactive)	
C[C@]12Cc3cn[nH]c3C[C@@H]1CC[C@@H]1[C@H]2CC[C@@]2(C)[C@H]1CC[C@]2(C)O	-4.6% (inactive)	
CC(C)(C)[C@]1(O)C[C@@H]2OC(=O)C[C@@]23C(=O)O[C@@H]2OC(=O)[C@H](O)C213 (some centres undefined)	-0.103% (inactive)	
C[C@]12COC(=O)C[C@@H]1CC[C@@H]1[C@H]2CC[C@@]2(C)[C@H]1CC[C@]2(C)O	-0.75% (inactive)	
C=C[C@@H]1CN2CCC1C[C@H]2[C@H](O)c1ccnc2ccccc12 (some centres undefined)	2.88% (inactive)	
CC[C@@H]1[C@@H](C)O[C@@](O)([C@@H](C)[C@H](O)[C@H](C)[C@H]2OC(=O)C=CC=C[C@@H](C)[C@@H]([C@@H](C)[C@@H](O)[C@H](C)[C@@]3(O)C[C@H](O[C@H]4C[C@H](O)[C@H](O)[C@H](C)O4)[C@H](CC)[C@@H](C)O3)OC(=O)C=CC=C[C@@H]2C)C[C@H]1O[C@H]1C[C@H](O)[C@H](O)[C@H](C)O1	1.2% (inactive)	
CCCN1CCO[C@@H]2c3cc(O)ccc3OC[C@@H]21	-14.8% (inactive)	
CCCCCC[C@H]1C(=O)O[C@H](C)[C@H](NC(=O)c2cccc(NC=O)c2O)C(=O)O[C@@H](C)[C@@H]1OC(=O)CC(C)C	-6% (inactive)	
C[C@@H]1CC[C@@]2(OC1)O[C@H]1C[C@H]3[C@@H]4CC=C5C[C@@H](O[C@@H]6O[C@H](CO)[C@@H](O[C@@H]7O[C@@H](C)[C@H](O)[C@@H](O)[C@@H]7O)[C@H](O)[C@@H]6O[C@@H]6O[C@@H](C)[C@H](O)[C@@H](O)[C@@H]6O)CC[C@]5(C)[C@@H]4CC[C@]3(C)[C@@H]1[C@H]2C	4.92% (inactive)	
COc1cc2cc(c1Cl)N(C)C(=O)C[C@H](OC(=O)C(C)C)[C@]1(C)O[C@H]1[C@H](C)[C@@H]1C[C@@](O)(NC(=O)O1)[C@H](OC)C=CC=C(C)C2	5.5% (inactive)	
CC(=Cc1csc(C)n1)[C@@H]1C[C@H]2O[C@]2(C)CCC[C@H](C)[C@@H](O)[C@@H](C)C(=O)C(C)(C)[C@@H](O)CC(=O)O1	0.398% (inactive)	
COC1=CC(C)=C[C@@H](C)[C@@H](O)[C@@H](C)CC(C)=CC=C[C@H](OC)[C@H]([C@@H](C)[C@@H](O)[C@H](C)[C@@]2(O)C[C@@H](O)[C@H](C)[C@@H](C(C)C)O2)OC1=O	0.0575% (inactive)	
C[C@@H]1CC[C@H]2[C@@H](C)C(=O)O[C@@H]3O[C@@]4(C)CC[C@H]1[C@]32OO4	-0.496% (inactive)	
c1cc2c(cc1[C@H]1OC[C@H]3[C@H]1CO[C@H]3c1ccc3c(c1)OCO3)OCO2	-2.81% (inactive)	
CC(=O)OCC1=C(C(=O)O)N2C(=O)[C@@H](N)[C@@H]2SC1	-2.32% (inactive)	
O=C1CCC[C@@H]2[C@H]3CCCN4CCC[C@@H](CN12)[C@@H]34	7.64% (inactive)	
C[C@H]1CCCC=CC2C[C@H](O)C[C@@H]2[C@H](O)C=CC(=O)O1 (some centres undefined)	-7.28% (inactive)	
C[C@]12CCC(=O)C(O)=C1CC[C@@H]1[C@H]3CCC(=O)[C@@]3(C)CC[C@@H]12	-2.91% (inactive)	
CC(C)N(CCNC(=O)CN1CCCC1=O)C(C)C		inactive
